Source: PubChem BioAssay (Broad Institute)
The entries come from a sample that favours hits as a whole.
Tg IFNy HTS: T. gondii growth inhibition under IFN-gamma; Toxoplasma gondii growth in IFN-gamma-treated host cells; active compounds read low; activity change, negative = inhibition, % (test concentration not listed); hit rate 3.8% among 69,000; AID 1259416; in the data active = activity change below about -70%, passing the limit was not always enough;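 also: host cells are HeLa cells infected with Toxoplasma gondii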
Numbers without * were called inactive; ! = repeats disagree.

SMILES | Tg IFNy HTS
O=C(NCc1c(F)cccc1F)c1cc2cccnc2n(Cc2ccccc2F)c1=O | 102
COC(=O)c1ccc(/C=C/C(=O)C2C(=O)N(C)C3(C)CC2c2cc(Cl)ccc2O3)cc1 (stereo not given) | 1
O=C(NCc1ccc(F)cc1F)c1c(O)c2cccnc2n(Cc2ccccc2)c1=O | -104*
CC(Cc1ccccc1F)NCCCC(=O)N(C)C (stereo not given) | 8
FC(F)(F)c1cccc(-c2cccc3c2CCNC3)n1 | 1
Cc1ccccc1CNC(=O)c1c(O)c2cccnc2n(Cc2ccccc2)c1=O | -119*
CC(C)CNC(=O)c1cc2cccnc2n(Cc2ccc(F)cc2)c1=O | 31
Cc1ccccc1NC(=O)c1cc2cccnc2n(Cc2ccc(Cl)cc2)c1=O | 115
COCc1cncc2c1CCN(S(=O)(=O)C1CC1)C2 | 16
CCN1CCC2OCCCC2(COCc2cccc(C)n2)C1 (stereo not given) | 80
CCCCCCC(=O)O[C@H]1CC[C@H]2[C@@H]3CCC4=CC(=O)CC[C@]4(C)[C@H]3CC[C@]12C | -75*
O=C(c1ccoc1)N1CC[C@@H]2OCCN(Cc3ccncc3)[C@@H]2C1 | 4
COc1cccc(OC[C@@H]2C3CCC(C3)N2Cc2cccnc2)c1 (stereo not given in full) | -30
O=C1/C(=C/c2ccccc2)C[C@@]2(O)C3Cc4ccc(O)c5c4[C@@]2(CCN3CC2CC2)[C@H]1O5 | -76*!
c1cnc(NC[C@@H]2OC[C@@H]3CN(Cc4ccco4)CC[C@@H]32)nc1 | -3
Cc1noc(C)c1CN1CC[C@@H]2C[C@H](c3nccs3)O[C@H]2C1 | 51
Cc1ccnc(CC(C)N(C)CCc2ccccc2)c1 (stereo not given) | 16
CNC(=O)CN1CCC12CCN(C(=O)Cc1cccs1)C2 (stereo not given) | 26
O=C(c1cscn1)N1CC2CN(Cc3ccccn3)CC2C1 (stereo not given) | -2
CC(=O)C1CCC2C3CCC4CC(=O)CC[C@]4(C)C3CCC12C (stereo not given in full) | -4
COc1ncccc1CN1CCOCC2(CCC(CN(C)C)O2)C1 (stereo not given) | 79
COCC(C)NC(=O)c1cc2cccnc2n(Cc2ccc(F)cc2)c1=O (stereo not given) | -50
O=C(NCc1ccccc1Cl)c1c(O)c2cccnc2n(Cc2ccccc2)c1=O | -108*
O=C(NCc1ccco1)c1cc2cccnc2n(Cc2ccccc2)c1=O | -45
COc1c(F)ccc(CN(C)C(C)Cc2cc(C)ccn2)c1F (stereo not given) | -9
SMILES | Tg IFNy HTS
CC(C)NC(=O)CNC(C)Cn1cncn1 (stereo not given) | 7
CC(Cn1cncn1)NCc1ccc2nonc2c1 (stereo not given) | 13
CCCN(CCC)C1CCc2cccc(O)c2C1 (stereo not given) | 16
c1cnc(N2CCOCC3(CCCNC3)C2)cn1 (stereo not given) | 4
CC(C)CN1CCC2(COCc3cnc(N(C)C)nc32)C1 (stereo not given) | 6
COCc1cncc2c1CCN(CC(C)C)C2 | -2
O=C(/C=C/c1ccc(Cl)cc1)C1C(=O)NC23CCCCC2C1c1ccccc1O3 (stereo not given) | 12
CC[C@H]1CN2CCC1C[C@@H]2[C@@H](O)c1ccnc2ccc(OC)cc12 (stereo not given in full) | -78*!
O=C(Nc1ccc2c(c1)OCO2)c1cc2cccnc2n(Cc2ccccc2F)c1=O | 159
Cc1cccc(CN2CC[C@@H]3OCC[C@@H](c4nnc(C)o4)[C@@H]3C2)n1 | 0
CO[C@H]1CN(CC2CC2)[C@H]2CCCO[C@@H]12 | 35
CN1C[C@@H](NC(=O)C2CC2)C2OCCCC21 (stereo not given in full) | -24
O=C(c1ccno1)N1C[C@@H]2CCN[C@@H]2C1 | 13
O=C(NCc1ccco1)c1c(O)c2cccnc2n(Cc2ccccc2)c1=O | -99*
C[C@H]1CCCC(=O)CCC/C=C/c2cc(O)cc(O)c2C(=O)O1 | -4
C[CH2][Hg][S]c1ccccc1C(=O)O | -73*!
CCO[C@@H]1C[C@@H]2CN(C(=O)Cc3ccccn3)CCN2C1 | -50
Cc1cccc(OCC(=O)N2CCCN3CCC[C@H]3C2)c1C | 2
C[C@]12CC[C@H](OC3OC(O)C(O)C(O)C3O)C=C1CCC1C2CC[C@]2(C)[C@@H](c3ccc(=O)oc3)CC[C@]12O (stereo not given in full) | -80*
Cc1ccc(NC(=O)c2cc3cccnc3n(Cc3ccc(F)cc3)c2=O)cc1F | -35
CC1CCN(CC(C)(C)CN2C3CCC2CC(O)(c2ccc(F)cc2)C3)CC1 (stereo not given) | 8
CN1CCC[C@@H]2[C@H]1[C@@H](c1ccc(F)cc1)CN2C(=O)Cc1ccc(F)cc1 | -1
c1nc(N2CCOCC2)nc2c1COCC21CCN(CC2CC2)C1 (stereo not given) | -7
O=C(Nc1cccc(C(F)(F)F)c1)c1cc2cccnc2n(Cc2ccccc2F)c1=O | -19
O=C(Nc1ccc(Cl)cc1)c1c(O)c2cccnc2n(Cc2ccccc2)c1=O | 44
SMILES | Tg IFNy HTS
O=C(Nc1ccccc1F)c1c(O)c2cccnc2n(Cc2ccccc2)c1=O | 42
CNc1ccccc1C(=O)O | -4
Cc1noc(C)c1CN1CCN(C)c2ncccc2C1 | 13
Cc1nc(CN2CC3CN(Cc4ccccn4)CC3C2)cs1 (stereo not given) | -2
C[C@]12CCC(=O)C=C1CC[C@@H]1[C@@H]2CC[C@]2(C)C(=O)CC[C@@H]12 | 47
CN(C)CCNC(=O)c1cc2cccnc2n(Cc2ccc(F)cc2)c1=O | -40
c1cncc(OC2COC3(CCCN(Cc4ccco4)C3)C2)c1 (stereo not given) | 4
FC(F)(F)c1cc(C2CCNCC2)n2ccnc2n1 | 13
O=P(O)(NCCCl)NCCCl | 21
C/C=C(\C)C(=O)N[C@@H](c1ccccc1)[C@@H](O)C(=O)O[C@H]1C[C@@]2(O)[C@@H](OC(=O)c3ccccc3)[C@@H]3[C@]4(OC(C)=O)CO[C@@H]4C[C@H](O)[C@@]3(C)C(=O)[C@H](OC(C)=O)C(=C1C)C2(C)C | -89*
Cc1cc(-c2cnc(N3CC4CC(C3)c3cccc(=O)n3C4)nc2-c2cccs2)on1 (stereo not given) | -2
O=C1CC2(CCN(Cc3cccnc3)C2)CN1c1cccnc1 (stereo not given) | 5
O=C(NCc1ccc(F)cc1)c1cc2cccnc2n(Cc2ccccc2F)c1=O | 46
CN(C)c1ncc2c(n1)C1(CCN(Cc3cccnc3)C1)COC2 (stereo not given) | 3
CN1CCO[C@]2(CCC[C@H]2COc2cccnc2)C1 | -17
CC(=O)[O][Hg][c]1ccccc1 | -72*
C/C(=C\c1csc(C)n1)[C@H]1C[C@@H]2O[C@]2(C)CCC[C@H](C)[C@H](O)[C@@H](C)C(=O)C(C)(C)[C@H](O)CC(=O)O1 | -75*
Cc1noc(C)c1CN1CCC2(CC(=O)N(c3ccccc3)C2)C1 (stereo not given) | 5
CC(C)N(C)CC1CCC2(COCCN(Cc3cccnc3)C2)O1 (stereo not given) | 22
O=C(NC(=S)Nc1cc(C(F)(F)F)cc(C(F)(F)F)c1)Oc1ccccc1 | -98*
CN1CCN2CCN(C(=O)c3cccc(=O)[nH]3)CC2C1=O (stereo not given) | 5
C=C[C@H]1CN2CC[C@H]1C[C@@H]2[C@@H](OC(=O)OCC)c1ccnc2ccc(OC)cc12 | 3
Cc1c(C(=O)c2cccc3ccccc23)c2cccc3c2n1[C@H](CN1CCOCC1)CO3 | -90*
